# Assay outcomes as filed in PubChem.
# Rows were chosen to be rich in hits. Some 5.7% of all compounds tested hit in one or more screens of this group.
# TGFb inhibitor = TGF-b pathway inhibition | hit rate 1.2% among 410,000 | Potency, µM (doses to about 46.1 µM), for inactives: at the top dose activity, negative = inhibition, usual class: inhibitors | HepG2 CAGA-GFP TGF-b/SMAD3 reporter, GFP fluorescence, 18 h; TGF-beta stimulated, 500 pg/mL final | AID 588855; note: potency is the fitted concentration of half-maximal effect; % is set by controls: 0 for no effect and ±100 for the full control effect; nearly all actives have a fitted effect of over 65% in size
#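 Read-out: total well GFP (ex488/em500-530) summed from mean per-cell fluorescence. Cells: HEPG2 CAGA-GFP, 1% FBS DMEM, 18 h at 37 degrees C with 500 pg/mL final TGF-beta. Unstimulated wells served as the full-inhibition control; stimulated DMSO wells = 0%.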
# ATXN2 expr inh = reduces ATXN2 reporter expression in HEK-293 cells; hit rate 0.72% among 360,000; Potency, µM (top dose mostly 57 µM), inactives show at the top dose activity change, negative = inhibition, usual class: inhibitors; AID 1745845; HEK-293 ATXN2-luciferase reporter, luminescence, 24 h; note: potency is the fitted concentration of half-maximal effect; % is set by controls: 0 for no effect and ±100 for the full control effect; nearly all actives have a fitted effect of over 55% in size
#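 ATXN2-luciferase reporter cells (luciferase flanked by upstream and downstream ATXN2 gene portions) were treated 24 h at 37 °C with compounds at up to 57 uM. SteadyGlo luminescence gave expression; GF-AFC fluorescence gave viability.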
# HepG2 tox-1 = counter-screen for TGF-b inhibitors: cytotoxicity in HepG2 cells | HepG2 CAGA-GFP viability, ATP luminescence, 18 h | Potency, µM (top dose mostly 46.1 µM), for inactives: at the top dose activity change, negative = cytotoxicity, actives largely listed as cytotoxic | hit rate 0.76% among 410,000; note: potency is the fitted concentration of half-maximal effect
#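 CellTiter-Glo luminescence gave cytotoxicity after 18 hours at 37 degrees C. The cells were HepG2 CAGA-GFP in 1% FBS DMEM, stimulated with 500 pg/mL TGF-beta after compound addition. %Activity was normalised to no-cell wells (complete cell-killing) and DMSO (no toxicity), and curves were fitted and classified.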
# IL-1B inflam inh = blocks inflammasome-driven IL-1 beta release; THP-1 LPS/ATP IL-1B secretion, AlphaLISA, 16 h; stronger effect = lower value; activity change, % at 57.5 µM; hit rate 4.7% among 360,000; AID 743279; in the data active = activity change below about -50%; inconclusive = mostly about -30% to -49%; note: % is set by controls: 0 for no effect and ±100 for the full control effect
#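 Secreted IL-1B measured by AlphaLISA bead assay after 16 h compound exposure of THP-1 cells; compounds (final up to 57.5 uM) added 1 h before LPS (250 ng/mL) and ATP (1.25 mM) stimulation; lower signal means less secretion.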
# ATXN viability = reduces viability in counter-screen for ATXN expression inhibitors | S2 cells (HEK-293 line with an ATXN2-luciferase reporter) viability, CellTiter-Fluor protease fluorescence, 24 h | Potency, µM (top dose mostly 56.7 µM), hits mostly cytotoxic | hit rate 0.49% among 400,000 | AID 651635; note: potency is the fitted concentration of half-maximal effect; nearly all actives have a fitted effect of over 40% in size
# TGFb confirm = confirmation of TGF-b signaling inhibitors in HepG2 reporter cells | shares compounds with TGFb inhibitor | HepG2 CAGA-GFP TGF-b reporter, GFP fluorescence, 18 h; cells stimulated with TGF-beta, 500 pg/mL | Potency, µM (doses to about 46.1 µM), for the others: at the top dose activity, negative = inhibition, hits mostly inhibitors | hit rate 63% among 1,600; note: potency is the fitted concentration of half-maximal effect; % is set by controls: 0 for no effect and ±100 for the full control effect; nearly all actives have a fitted effect of over 65% in size
# HepG2 tox-2 = toxic to HepG2 cells in TGF-b counterscreen | shares compounds with TGFb inhibitor | Potency, µM (doses to about 46.1 µM), inactives show at the top dose activity, negative = cytotoxicity, hits mostly inhibitors | HepG2 CAGA-GFP viability, ATP luminescence, 18 h; cells stimulated with TGF-beta, 500 pg/mL | hit rate 27% among 1,600 | AID 720535; note: potency is the fitted concentration of half-maximal effect; % is set by controls: 0 for no effect and ±100 for the full control effect; nearly all actives have a fitted effect of over 70% in size
# TGFb CCL64 inh = blocks TGF-b signaling in CCL64 reporter cells. shares compounds with TGFb inhibitor. CCL64 CAGA-GFP reporter, TGF-b stimulated, GFP fluorescence, 18 h. Potency, µM (top dose mostly 46.1 µM), inactives show at the highest dose activity, negative = inhibition, actives largely listed as inhibitors. hit rate 41% among 1,600. AID 720536; note: potency is the fitted concentration of half-maximal effect; nearly all actives have a fitted effect of over 65% in size
# COP TGFb inh = blocks TGF-b signaling in HepG2 COP reporter. HepG2 COP-GFP TGF-b reporter, GFP fluorescence, 18 h; cells stimulated by added recombinant TGF-beta. shares compounds with TGFb inhibitor. Potency, µM (highest dose often 46.1 µM), for the others: top-dose activity, negative = inhibition, actives largely listed as inhibitors. hit rate 3% among 1,600; note: potency is the fitted concentration of half-maximal effect; nearly all actives have a fitted effect of over 70% in size
# * hit, by the source's call; i = inactive; ? = inconclusive; · = no result given. Unless noted, calls come from the whole dose curve; as a rule, active = well fitted curve in the direction sought with a large enough effect; inconclusive = small, poorly fitted or top-dose-only effect, or another doubt; inactive = no such curve, though single readings can be large; an effect the other way counts as inactive or inconclusive.
SMILES,TGFb inhibitor,ATXN2 expr inh,HepG2 tox-1,IL-1B inflam inh,ATXN viability,TGFb confirm,HepG2 tox-2,TGFb CCL64 inh,COP TGFb inh
CC(=O)N1c2ccc(S(=O)(=O)N3CCC(C(=O)Nc4cccc(C(F)(F)F)c4)CC3)cc2CC1C (centres undefined),11.2µM*,?,-19.0%,-4.9,i,16.4µM*,?,-22.8%,-7.7%
CC1(C)Cc2ccccc2C2=NNC(=O)C2=N1,3.16µM*,?,-89.4%,-100.1*,?,4.61µM*,7.31µM*,?,11.6µM*
NC(=O)c1cccc(-c2ccnc3c2CC(C(=O)Nc2cccc(C(F)(F)F)c2)O3)c1 (centres undefined),12.6µM*,?,-27.2%,10.3,i,20.6µM*,-27.8%,7.2%,30.8%
O=C(c1c[nH]c(C(=O)N2CCN(c3ccccc3F)CC2)c1)c1cccc(Cl)c1Cl,10µM*,·,-5.3%,-13.1,i,11.6µM*,?,?,70.0%
Cc1cc(C)c2oc(=O)cc(CN3CCN(Cc4ccccc4)CC3)c2c1,-10.9%,·,-2.7%,5.1,i,·,·,·,·
CN(C)N=Nc1nc[nH]c1C(N)=O,-9.5%,?,-15.8%,-7.7,i,·,·,·,·
CCOc1ccccc1C(=O)N1CC(=O)Nc2ccc(C)cc2C1c1ccccc1 (centres undefined),6.0%,13.1%,9.0%,·,i,·,·,·,·
O=C(O)c1ccc2[nH]c3c(c2c1)CSCC3,2.6%,3.5%,-0.4%,-18.0,?,·,·,·,·
CC1=C(C(=O)N(C(C)C)C(C)C)CC(CC(=O)NCc2cccc3ccccc23)C(=O)N1Cc1ccc(C(C)(C)C)cc1 (centres undefined),7.94µM*,?,-7.7%,?,?,16.4µM*,?,?,30.1%
Cc1nn(-c2ccc(F)cc2)c(C)c1NS(=O)(=O)c1ccc2ccccc2c1,10µM*,?,-30.0%,?,?,?,?,?,20.0%
COc1ccc(C(CNC(=O)c2cccc([N+](=O)[O-])c2)N2CCOCC2)cc1 (centres undefined),-15.8%,·,-27.4%,·,·,·,·,·,·
Cc1ccc(Nc2sc(C(=O)c3ccccc3)c(N)c2S(=O)(=O)c2ccccc2)c(C)c1,-17.6%,·,-10.6%,·,·,·,·,·,·
CC(C)(C)OC(=O)NCCc1nnc(SCc2cccc(Cl)c2)o1,7.94µM*,-20.0%,-59.7%,-5.1,i,-5.3%,-9.5%,9.6%,-11.0%
C[C@@H](NC(=O)CN(c1ccccc1)S(=O)(=O)N(C)C)c1ccccc1,16.7%,1.5%,1.8%,·,i,·,·,·,·
CS(=O)(=O)n1nc(-c2ccc(Cl)cc2)nc1N,?,30.6%,-18.8%,-12.8,i,·,·,·,·
O=[N+]([O-])c1ccc(C[n+]2cc(-c3ccc(Cl)c(Cl)c3)n3c2CCCCC3)cc1,13.2%,·,46.1%,-24.7,i,·,·,·,·
